Experimental data published in PubChem BioAssay AID463190 (Sanford-Burnham Center for Chemical Genomics, 2010).
Out of some 330,000 compounds screened, about 7,300 (2.2%) were called active. The entries come from a sample that favours actives as a whole. A number with no mark means an inactive call.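 Rule for the calls: active = inhibition of at least 40%; inactive = the rest.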

Assay: growth inhibition of tim10-1 ts yeast – luminescence, uHTS, primary screen (AID 463190);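 note: mutant grown at 25 °C; 0% = DMSO wells with yeast and 100% = wells holding no yeast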
Conditions: S. cerevisiae tim10-1 ts strain growth, BacTiter-Glo, 24 h; at 20 µM; stronger effect = higher value

| Structure (SMILES) | inhibition |
| --- | --- |
| CCCC(NCC(=O)Nc1ccccc1C(=O)NC1CC1)c1ccccc1 (stereo not given) | 11.8% |
| Cc1ccc(Cl)c(NC(=O)CN2CCN(C=O)CC2)c1 | -10.1% |
| C=CCNc1nc(Nc2ccc(Cl)cc2)nc(OC)n1 | 43.2% (active) |
| C=CCNc1nc(C)nc(OC)n1 | 7.31% |
| CC1CCC2(CC1)NC(=O)N(CC(=O)c1ccc3c(c1)OCO3)C2=O (stereo not given) | -17.1% |
| CCN(CC)S(=O)(=O)c1ccc(N2CCCC2)c(NC(=O)c2ccc([N+](=O)[O-])o2)c1 | 31.3% |
| O=C(Oc1ccc(-c2nc(-c3ccccn3)no2)cc1)c1ccccc1 | 51.2% (active) |
| O=C1CC2(CC(c3ccc(Cl)cc3)=NO2)C(=O)N1c1ccccc1 (stereo not given) | -3.93% |
| Cc1nn(-c2ccccc2)c2sc(C(=O)N(Cc3ccco3)C(C)C(=O)NC(C)(C)C)cc12 (stereo not given) | 14.2% |
| CC1=NN(C(N)=S)C(=O)C1N=Nc1cc(Cl)ccc1Cl (stereo not given) | 38.6% |
| COc1ccccc1CN(C)C(=O)C1(c2ccc(Cl)cc2)CC1 | 3.3% |
| CCc1n[nH]c(=S)n1/N=C/c1c[nH]c2ccc(Br)cc12 | 12% |
| COc1ccccc1OCCC(=O)OCC(=O)NC(=O)NC(C)(C)C | 17.9% |
| Cc1ccnc2nc(C(=O)OCC(=O)N(CC(C)C)CC(C)C)nn12 | 13.2% |
| COc1ccc(C(=O)OCC(=O)NCC2CCCO2)cc1[N+](=O)[O-] (stereo not given) | -1.22% |
| Cc1ccc(S(=O)(=O)n2nc(OC(=O)C(C)(C)C)cc2N)cc1 | 25.5% |
| Cc1cc(C(=O)NNC(=S)Nc2ccccc2C)cs1 | 24% |
| Cc1cc2c(c(=O)n1C)C(C(C)C)C(C#N)=C(N)O2 (stereo not given) | -3.2% |
| CC(OC(=O)c1ccccc1N1C(=O)C2C3CCC(C3)C2C1=O)C(=O)c1ccccc1 (stereo not given) | 22.1% |
| CN(C)c1ccc(C(CNC(=O)c2ccc(F)cc2)c2c[nH]c3ccccc23)cc1 (stereo not given) | 37.2% |

| Structure (SMILES) | inhibition |
| --- | --- |
| NNC(=O)c1oc2nc(-c3ccccc3)cc(-c3ccco3)c2c1N | 19.9% |
| COc1ccc(CCCc2nnc(SCc3nc4ccccc4c(=O)[nH]3)n2C)cc1 | 19.4% |
| Nc1ccc(-c2nnc(-c3ccc(-c4ccccc4)cc3)o2)cc1 | 45.9% (active) |
| NC(=O)CC[C@@H]1NC(=O)[C@H](CO)NC(=O)c2cc([N+](=O)[O-])cc(I)c2NCC[C@@H](C(N)=O)NC1=O | -26.8% |
| O=C(NC1(C(F)(F)F)NC(=O)N(C2CCCCC2)C1=O)c1ccco1 (stereo not given) | 9.83% |
| CCOC(=O)C1=C(C)c2ccccc2OC1C(=O)OCC (stereo not given) | 9.8% |
| Cc1ccc(CNC(=O)CCC(=O)N2CC(C)Sc3ccccc32)cc1 (stereo not given) | 28.3% |
| Cc1cccc(OCCNC(=S)NC(=O)c2cccnc2)c1 | 45.9% (active) |
| O=C1CC(c2ccccc2)=NN1c1ccc([N+](=O)[O-])cc1 | 44.5% (active) |
| O=C(COC(=O)c1ccc(F)cc1)NCCCc1ccccc1 | 24.1% |
| COc1ccc(NC(=O)/C(Cl)=C(/Cl)S(=O)Cc2ccc(C)cc2)cn1 (stereo not given) | 30.1% |
| COC(=O)c1ccccc1NC(=O)CN(Cc1ccc(Cl)cc1)S(C)(=O)=O | 10.7% |
| CC(=O)C1=C(O)C(=O)N(c2cccnc2)C1c1ccc([N+](=O)[O-])cc1 (stereo not given) | 0.316% |
| COCCNC(=S)N(CCc1c(C)[nH]c2ccc(C)cc12)Cc1cccnc1 | 11.6% |
| CCOC(=O)c1nnn(-c2nonc2OC)c1-c1ccccc1 | 15.2% |
| COc1ccc(C(=O)Nc2nc(-c3ccc(OC)cc3)c(-c3ccc([N+](=O)[O-])cc3)s2)cc1 | 14.1% |
| COc1ccc(Cl)cc1NC(=O)CN1CCN(C(=O)N2CCOCC2)CC1 | 1.52% |
| COc1ccc(OC)c(S(=O)(=O)n2c([N+](=O)[O-])cnc2C)c1 | 13.3% |
| CCOc1ccc(-n2c(SCC(=O)NC3CCS(=O)(=O)C3)nnc2-c2cccnc2)cc1 (stereo not given) | 7.61% |
| Cc1ccc2c(c1)c1ncn(CCC3=CCCCC3)c(=O)c1n2C | 22.5% |

| Structure (SMILES) | inhibition |
| --- | --- |
| Cc1ccoc1C(=O)Nc1cccc(Oc2ccccc2)c1 | 49.3% (active) |
| Cc1ccc2nc(-c3ccc(Br)cc3)cn2c1 | -3.32% |
| CCOC(=O)NNc1cc(C(F)(F)F)ccn1 | -3.69% |
| CC1(C)CCSC(/C=C/c2ccccc2)=N1 | 44.4% (active) |
| CC(=O)Oc1ccc2c(c1)C(=O)c1ccccc1C2=O | 52.2% (active) |
| CS(=O)(=O)N(CC(=O)Nc1ccc(Cl)c(Cl)c1)C1CCCCC1 | 35.1% |
| Nc1ccc(-c2nnc(-c3ccccc3)o2)cc1 | -11.5% |
| O=C(Nc1ccc(Cl)c(Cl)c1)c1ccccc1NC(=O)C1CC=CCC1C(=O)O (stereo not given) | 14.6% |
| Cc1ccc(-c2csc(NC3OC(=O)c4ccccc43)n2)cc1 (stereo not given) | 5.08% |
| O=C(CSC(=S)N1CCOCC1)c1ccccc1 | 5.05% |
| Cc1nn(Cc2ccccc2)c2c1C(c1ccccc1)C(C#N)=C(N)O2 (stereo not given) | 30.9% |
| Cc1ccc(Nc2nc(-c3ccc(O)cc3O)cs2)nc1 | 43.9% (active) |
| CSc1ccc(CN2C(=O)NC3(CCCCCC3)C2=O)cc1 | 23.7% |
| O=C(CNS(=O)(=O)c1ccccc1)NCC(=O)OCc1ccccc1F | 9.03% |
| COc1ccc2nc(N3CCN(C(=O)c4ccc([N+](=O)[O-])o4)CC3)sc2c1 | 42.2% (active) |
| CC(=NCc1ccco1)C1=C(O)c2ccccc2C1=O | 34.3% |
| CCN1C(=O)[C@@H]2[C@@H](c3ccc(-c4cccc(Cl)c4)cc3)N3CCC[C@@]3(C(=O)OC)[C@@H]2C1=O | 30.1% |
| O=C(Nc1ccccc1)/C(=C\c1ccco1)NC(=O)c1ccco1 | 23.3% |
| Cc1ccc(C(=O)/C=C/c2c(C)nn(-c3ccccc3)c2Cl)cc1 | 42.7% (active) |
| CCCCSc1[nH]c(=O)c(C(=O)OCC)cc1C#N | -14.3% |
